# Source: PMC7862700, “An all-to-all approach to the identification of sequence-specific readers for epigenetic DNA modifications on cytosine”
# Key:
# Assay in all cases: DAPPL (digital affinity profiling via proximity ligation, sequencing); 10 mM Tris-HCl pH 7.5, 50 mM NaCl, 1 mM DTT, 4% glycerol, room temperature, 30 min; GST-TFs on glutathione beads, 16-mer random dsDNA library, 0.1% formaldehyde crosslink after washing; high values mean tight binding
# FEV = biological target: T1, FEV (Homo sapiens, UniProt Q99581 1-238); details: protein: recombinant; tags: N-terminal GST; dsDNA, one strand shown
# T1 sequence: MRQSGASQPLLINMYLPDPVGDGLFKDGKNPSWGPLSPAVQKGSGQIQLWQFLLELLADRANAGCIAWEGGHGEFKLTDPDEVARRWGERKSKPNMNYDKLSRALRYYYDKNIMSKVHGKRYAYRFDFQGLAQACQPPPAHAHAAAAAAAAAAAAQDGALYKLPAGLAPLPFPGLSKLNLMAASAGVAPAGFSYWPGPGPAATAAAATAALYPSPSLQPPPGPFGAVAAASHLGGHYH
# Procedure, shortened: (§1)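 Human transcription factors fused to GST were expressed in yeast, captured on glutathione beads, given DNA barcodes and pooled with a GST-only negative control. Pools were incubated with 200 nmole of a 16-mer random double-stranded DNA library in Tris/NaCl/DTT/glycerol buffer at room temperature for 30 min. They were then washed, crosslinked with 0.1% formaldehyde, proximity-ligated (BsaI/T4 ligase, 1 h, 37 °C), PCR-amplified and sequenced on an Illumina NextSeq500. Binding signal is each 6-mer's read frequency for a factor divided by its frequency for the GST control.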
# ETV5 = ETV5 (Homo sapiens, UniProt P41161 1-510); details: protein: recombinant; tags: N-terminal GST; dsDNA, one strand shown
# Procedure, shortened: as §1
# HSF1 = HSF1 (Homo sapiens, UniProt Q00613 1-529); details: protein: recombinant; tags: N-terminal GST; chain copies: 3; dsDNA, one strand shown
# Procedure, shortened: as §1
# SPIC = biological target: T2, SPIC (Homo sapiens, UniProt Q8N5J4 1-248); details: protein: recombinant; tags: N-terminal GST; dsDNA, one strand shown
# T2 sequence: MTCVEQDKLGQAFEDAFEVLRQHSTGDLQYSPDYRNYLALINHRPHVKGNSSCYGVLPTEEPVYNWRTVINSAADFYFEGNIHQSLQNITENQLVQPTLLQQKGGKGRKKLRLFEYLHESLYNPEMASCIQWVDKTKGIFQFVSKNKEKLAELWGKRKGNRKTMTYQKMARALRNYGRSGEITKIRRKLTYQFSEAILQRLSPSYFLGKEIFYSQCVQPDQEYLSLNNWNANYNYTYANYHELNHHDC
# Procedure, shortened: as §1
# ELF4 = ELF4 (Homo sapiens, UniProt Q99607 1-663); details: protein: recombinant; tags: N-terminal GST; dsDNA, one strand shown
# Procedure, shortened: as §1
# ELK4 = biological target: T3, ELK4 (Homo sapiens, UniProt P28324-2 1-405); details: protein: recombinant; tags: N-terminal GST; dsDNA, one strand shown
# T3 sequence: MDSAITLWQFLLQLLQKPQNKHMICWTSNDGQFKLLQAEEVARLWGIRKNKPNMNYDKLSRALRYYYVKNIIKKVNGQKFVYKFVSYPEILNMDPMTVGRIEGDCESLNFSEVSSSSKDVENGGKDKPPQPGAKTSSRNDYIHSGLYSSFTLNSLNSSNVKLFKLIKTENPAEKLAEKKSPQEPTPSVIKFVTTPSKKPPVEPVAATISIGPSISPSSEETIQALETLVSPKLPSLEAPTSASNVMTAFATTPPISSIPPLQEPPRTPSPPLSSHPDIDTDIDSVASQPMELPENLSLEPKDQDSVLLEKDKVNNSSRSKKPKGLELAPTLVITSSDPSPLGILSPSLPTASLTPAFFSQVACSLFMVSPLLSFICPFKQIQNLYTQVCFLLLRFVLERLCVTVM
# Procedure, shortened: as §1
# ETV2 = biological target: T4, ETV2 (Homo sapiens, UniProt O00321 1-342); details: protein: recombinant; tags: N-terminal GST; dsDNA, one strand shown
# T4 sequence: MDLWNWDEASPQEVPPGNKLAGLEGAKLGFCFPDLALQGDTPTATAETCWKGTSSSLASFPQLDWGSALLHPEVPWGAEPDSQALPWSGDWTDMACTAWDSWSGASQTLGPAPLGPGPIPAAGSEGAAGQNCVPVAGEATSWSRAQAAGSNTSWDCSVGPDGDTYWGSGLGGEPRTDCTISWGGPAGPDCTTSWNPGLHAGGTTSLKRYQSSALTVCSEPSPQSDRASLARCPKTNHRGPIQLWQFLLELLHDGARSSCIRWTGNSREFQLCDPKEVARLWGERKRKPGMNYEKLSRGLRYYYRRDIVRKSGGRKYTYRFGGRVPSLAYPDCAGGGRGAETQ
# Procedure, shortened: as §1
# ELF3 = biological target: T5, ELF3 (Homo sapiens, UniProt P78545 1-371); details: protein: recombinant; tags: N-terminal GST; dsDNA, one strand shown
# T5 sequence: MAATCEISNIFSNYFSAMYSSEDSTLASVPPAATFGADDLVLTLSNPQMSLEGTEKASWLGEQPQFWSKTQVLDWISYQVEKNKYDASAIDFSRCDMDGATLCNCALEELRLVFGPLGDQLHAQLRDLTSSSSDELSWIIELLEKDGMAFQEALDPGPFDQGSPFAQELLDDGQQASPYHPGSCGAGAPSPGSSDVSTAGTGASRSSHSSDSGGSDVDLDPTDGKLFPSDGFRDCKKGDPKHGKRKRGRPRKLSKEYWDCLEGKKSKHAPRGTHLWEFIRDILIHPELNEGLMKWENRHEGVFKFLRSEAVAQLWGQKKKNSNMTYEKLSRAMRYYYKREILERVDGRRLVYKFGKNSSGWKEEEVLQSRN
# Procedure, shortened: as §1
# CRX = CRX (Homo sapiens, UniProt O43186 1-299); details: protein: recombinant; tags: N-terminal GST; dsDNA, one strand shown
# Procedure, shortened: as §1
# ETV1 = ETV1 (Homo sapiens, UniProt P50549 1-477); details: protein: recombinant; tags: N-terminal GST; dsDNA, one strand shown
# Procedure, shortened: as §1
# ERF = biological target: T6, ERF (Homo sapiens, UniProt P50548 1-548); details: protein: recombinant; tags: N-terminal GST; dsDNA, one strand shown
# T6 sequence: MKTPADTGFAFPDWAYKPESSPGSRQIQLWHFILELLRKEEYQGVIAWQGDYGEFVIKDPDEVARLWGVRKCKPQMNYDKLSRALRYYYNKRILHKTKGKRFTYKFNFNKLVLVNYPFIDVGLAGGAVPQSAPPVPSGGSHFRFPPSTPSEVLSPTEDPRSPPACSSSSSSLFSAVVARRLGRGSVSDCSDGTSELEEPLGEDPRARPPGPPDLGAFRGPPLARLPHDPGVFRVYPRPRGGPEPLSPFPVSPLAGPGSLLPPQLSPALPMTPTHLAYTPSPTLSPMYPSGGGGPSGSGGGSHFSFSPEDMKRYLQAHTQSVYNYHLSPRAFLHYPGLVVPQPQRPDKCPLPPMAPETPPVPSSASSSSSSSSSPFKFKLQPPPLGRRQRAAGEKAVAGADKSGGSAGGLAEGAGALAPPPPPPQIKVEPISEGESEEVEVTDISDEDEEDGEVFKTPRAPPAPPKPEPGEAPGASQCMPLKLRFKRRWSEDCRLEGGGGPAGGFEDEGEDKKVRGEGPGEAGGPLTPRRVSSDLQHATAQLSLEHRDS
# Procedure, shortened: as §1
# ETV3L = biological target: T7, ETV3L (Homo sapiens, UniProt Q6ZN32 1-361); details: protein: recombinant; tags: N-terminal GST; dsDNA, one strand shown
# T7 sequence: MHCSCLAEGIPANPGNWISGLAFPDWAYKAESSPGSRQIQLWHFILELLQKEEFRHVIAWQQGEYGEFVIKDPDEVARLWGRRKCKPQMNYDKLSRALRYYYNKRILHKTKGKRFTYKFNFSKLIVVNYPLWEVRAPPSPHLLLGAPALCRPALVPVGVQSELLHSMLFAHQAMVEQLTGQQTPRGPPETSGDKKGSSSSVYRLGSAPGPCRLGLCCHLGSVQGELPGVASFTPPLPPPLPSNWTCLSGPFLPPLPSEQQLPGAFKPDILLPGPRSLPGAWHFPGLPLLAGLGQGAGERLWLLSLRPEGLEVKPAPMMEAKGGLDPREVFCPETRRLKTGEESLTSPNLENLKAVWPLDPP
# Procedure, shortened: as §1
# ETS2 = biological target: T8, ETS2 (Homo sapiens, UniProt P15036 1-469); details: protein: recombinant; tags: N-terminal GST; dsDNA, one strand shown
# T8 sequence: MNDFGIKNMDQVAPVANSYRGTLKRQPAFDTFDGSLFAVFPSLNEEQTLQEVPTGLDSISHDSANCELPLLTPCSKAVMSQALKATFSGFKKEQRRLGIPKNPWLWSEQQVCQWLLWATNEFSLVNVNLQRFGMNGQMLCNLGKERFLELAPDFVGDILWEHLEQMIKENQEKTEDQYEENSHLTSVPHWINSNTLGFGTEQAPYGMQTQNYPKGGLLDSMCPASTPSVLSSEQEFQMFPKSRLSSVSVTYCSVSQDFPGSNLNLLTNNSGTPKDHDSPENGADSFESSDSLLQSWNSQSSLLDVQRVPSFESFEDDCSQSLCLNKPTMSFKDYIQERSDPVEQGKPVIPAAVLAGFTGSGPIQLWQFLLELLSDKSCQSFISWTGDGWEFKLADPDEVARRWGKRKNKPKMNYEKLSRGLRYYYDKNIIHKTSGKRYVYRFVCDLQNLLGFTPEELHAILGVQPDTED
# Procedure, shortened: as §1
# SPDEF = biological target: T9, SPDEF (Homo sapiens, UniProt O95238 1-335); details: protein: recombinant; tags: N-terminal GST; dsDNA, one strand shown
# T9 sequence: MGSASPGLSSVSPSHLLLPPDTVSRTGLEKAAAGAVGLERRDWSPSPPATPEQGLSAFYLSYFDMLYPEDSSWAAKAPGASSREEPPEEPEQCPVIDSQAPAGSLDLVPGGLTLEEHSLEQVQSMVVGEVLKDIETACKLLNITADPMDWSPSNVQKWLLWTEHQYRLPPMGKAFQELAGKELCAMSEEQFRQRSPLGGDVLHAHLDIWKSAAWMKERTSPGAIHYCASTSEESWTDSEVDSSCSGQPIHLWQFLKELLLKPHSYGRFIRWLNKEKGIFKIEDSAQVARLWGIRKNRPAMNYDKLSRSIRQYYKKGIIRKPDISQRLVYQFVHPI
# Procedure, shortened: as §1
# ETV7 = biological target: T10, ETV7 (Homo sapiens, UniProt Q9Y603 1-341); details: protein: recombinant; tags: N-terminal GST; dsDNA, one strand shown
# T10 sequence: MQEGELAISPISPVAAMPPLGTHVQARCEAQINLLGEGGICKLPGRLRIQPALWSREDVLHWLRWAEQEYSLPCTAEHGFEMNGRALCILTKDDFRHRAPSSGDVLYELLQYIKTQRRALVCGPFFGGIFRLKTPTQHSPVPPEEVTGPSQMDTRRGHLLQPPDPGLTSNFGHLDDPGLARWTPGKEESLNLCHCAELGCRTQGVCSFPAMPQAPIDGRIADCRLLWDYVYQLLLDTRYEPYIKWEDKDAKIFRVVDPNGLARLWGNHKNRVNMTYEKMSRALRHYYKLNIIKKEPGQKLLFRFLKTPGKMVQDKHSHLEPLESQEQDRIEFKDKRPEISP
# Procedure, shortened: as §1
# ELF5 = biological target: T11, ELF5 (Homo sapiens, UniProt Q9UKW6-2 1-255); details: protein: recombinant; tags: N-terminal GST; dsDNA, one strand shown
# T11 sequence: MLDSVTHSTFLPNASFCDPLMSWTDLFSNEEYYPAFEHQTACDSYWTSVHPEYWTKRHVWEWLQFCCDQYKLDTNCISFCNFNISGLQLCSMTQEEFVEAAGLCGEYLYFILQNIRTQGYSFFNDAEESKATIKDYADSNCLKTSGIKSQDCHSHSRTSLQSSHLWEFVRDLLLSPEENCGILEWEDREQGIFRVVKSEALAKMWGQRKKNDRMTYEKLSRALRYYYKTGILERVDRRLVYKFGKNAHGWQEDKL
# Procedure, shortened: as §1
# ETV3 = biological target: T12, ETV3 (Homo sapiens, UniProt P41162-2 1-143); details: protein: recombinant; tags: N-terminal GST; dsDNA, one strand shown
# T12 sequence: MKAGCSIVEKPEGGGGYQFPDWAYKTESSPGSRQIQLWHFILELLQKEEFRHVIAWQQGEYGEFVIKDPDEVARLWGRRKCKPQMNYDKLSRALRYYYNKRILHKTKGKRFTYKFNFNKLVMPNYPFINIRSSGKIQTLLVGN
# Procedure, shortened: as §1
# ETV6 = ETV6 (Homo sapiens, UniProt P41212 1-452); details: protein: recombinant; tags: N-terminal GST; dsDNA, one strand shown
# Procedure, shortened: as §1
# ETV6, sequence (P41212 whole entry): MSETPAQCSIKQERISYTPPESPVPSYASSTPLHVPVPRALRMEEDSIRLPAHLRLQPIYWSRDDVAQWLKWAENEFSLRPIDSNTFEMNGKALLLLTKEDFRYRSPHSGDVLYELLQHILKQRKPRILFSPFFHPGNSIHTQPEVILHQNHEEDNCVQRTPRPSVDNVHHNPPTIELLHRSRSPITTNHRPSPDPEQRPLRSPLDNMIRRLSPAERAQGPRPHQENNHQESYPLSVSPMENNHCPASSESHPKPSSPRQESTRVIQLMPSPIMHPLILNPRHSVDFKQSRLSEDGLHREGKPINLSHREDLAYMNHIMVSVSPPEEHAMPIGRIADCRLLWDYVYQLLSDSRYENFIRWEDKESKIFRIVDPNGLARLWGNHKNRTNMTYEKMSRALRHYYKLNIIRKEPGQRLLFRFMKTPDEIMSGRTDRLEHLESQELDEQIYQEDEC
# HSF1, sequence (Q00613 whole entry): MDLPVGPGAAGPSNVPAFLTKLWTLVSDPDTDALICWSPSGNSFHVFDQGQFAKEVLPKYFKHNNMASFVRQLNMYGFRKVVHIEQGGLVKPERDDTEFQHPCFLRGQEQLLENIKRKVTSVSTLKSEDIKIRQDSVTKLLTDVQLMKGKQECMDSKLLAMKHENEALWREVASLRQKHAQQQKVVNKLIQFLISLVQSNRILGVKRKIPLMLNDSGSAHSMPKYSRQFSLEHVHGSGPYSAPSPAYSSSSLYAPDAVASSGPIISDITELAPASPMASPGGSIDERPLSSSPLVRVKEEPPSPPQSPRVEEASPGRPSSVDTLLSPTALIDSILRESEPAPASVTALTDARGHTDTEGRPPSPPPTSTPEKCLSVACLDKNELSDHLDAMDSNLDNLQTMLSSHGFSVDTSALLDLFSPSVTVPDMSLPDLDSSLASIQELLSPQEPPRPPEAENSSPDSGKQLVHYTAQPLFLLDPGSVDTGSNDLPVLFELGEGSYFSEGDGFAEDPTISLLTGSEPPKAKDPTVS
# ETV1, sequence (P50549 whole entry): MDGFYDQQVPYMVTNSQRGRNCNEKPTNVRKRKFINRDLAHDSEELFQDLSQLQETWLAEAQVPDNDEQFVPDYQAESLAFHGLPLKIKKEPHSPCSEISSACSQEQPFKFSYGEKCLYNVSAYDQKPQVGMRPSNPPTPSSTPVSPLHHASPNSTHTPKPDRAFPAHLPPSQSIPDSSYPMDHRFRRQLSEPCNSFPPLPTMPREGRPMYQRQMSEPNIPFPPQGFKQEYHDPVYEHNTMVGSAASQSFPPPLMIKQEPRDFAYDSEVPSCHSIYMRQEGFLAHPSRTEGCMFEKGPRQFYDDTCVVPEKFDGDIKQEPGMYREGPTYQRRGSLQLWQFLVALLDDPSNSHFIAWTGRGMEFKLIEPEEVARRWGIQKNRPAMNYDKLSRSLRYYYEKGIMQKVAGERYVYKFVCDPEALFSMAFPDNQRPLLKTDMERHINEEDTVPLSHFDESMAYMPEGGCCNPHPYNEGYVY
# ETV5, sequence (P41161 whole entry): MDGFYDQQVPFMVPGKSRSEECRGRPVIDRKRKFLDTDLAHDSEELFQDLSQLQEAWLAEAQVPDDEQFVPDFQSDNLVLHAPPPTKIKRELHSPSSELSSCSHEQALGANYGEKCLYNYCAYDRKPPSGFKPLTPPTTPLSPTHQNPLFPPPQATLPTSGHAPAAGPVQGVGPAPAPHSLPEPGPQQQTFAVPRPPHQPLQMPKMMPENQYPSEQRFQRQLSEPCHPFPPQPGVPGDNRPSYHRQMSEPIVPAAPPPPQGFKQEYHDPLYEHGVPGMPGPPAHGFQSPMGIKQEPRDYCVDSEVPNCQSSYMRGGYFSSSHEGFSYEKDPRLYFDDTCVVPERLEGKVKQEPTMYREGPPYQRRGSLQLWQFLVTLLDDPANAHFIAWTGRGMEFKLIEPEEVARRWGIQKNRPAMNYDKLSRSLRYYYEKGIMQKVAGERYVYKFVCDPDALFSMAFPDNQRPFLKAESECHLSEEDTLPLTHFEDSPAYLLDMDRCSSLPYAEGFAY
# CRX, sequence (O43186 whole entry): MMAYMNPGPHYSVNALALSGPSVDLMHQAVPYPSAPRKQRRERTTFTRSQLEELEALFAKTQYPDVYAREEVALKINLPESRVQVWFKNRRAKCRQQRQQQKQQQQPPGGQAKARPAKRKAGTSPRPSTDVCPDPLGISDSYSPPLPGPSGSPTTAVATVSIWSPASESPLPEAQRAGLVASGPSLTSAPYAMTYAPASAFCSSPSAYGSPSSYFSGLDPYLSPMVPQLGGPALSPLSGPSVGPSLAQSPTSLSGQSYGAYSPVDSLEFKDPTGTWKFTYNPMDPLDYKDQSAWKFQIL
# ELF4, sequence (Q99607 whole entry): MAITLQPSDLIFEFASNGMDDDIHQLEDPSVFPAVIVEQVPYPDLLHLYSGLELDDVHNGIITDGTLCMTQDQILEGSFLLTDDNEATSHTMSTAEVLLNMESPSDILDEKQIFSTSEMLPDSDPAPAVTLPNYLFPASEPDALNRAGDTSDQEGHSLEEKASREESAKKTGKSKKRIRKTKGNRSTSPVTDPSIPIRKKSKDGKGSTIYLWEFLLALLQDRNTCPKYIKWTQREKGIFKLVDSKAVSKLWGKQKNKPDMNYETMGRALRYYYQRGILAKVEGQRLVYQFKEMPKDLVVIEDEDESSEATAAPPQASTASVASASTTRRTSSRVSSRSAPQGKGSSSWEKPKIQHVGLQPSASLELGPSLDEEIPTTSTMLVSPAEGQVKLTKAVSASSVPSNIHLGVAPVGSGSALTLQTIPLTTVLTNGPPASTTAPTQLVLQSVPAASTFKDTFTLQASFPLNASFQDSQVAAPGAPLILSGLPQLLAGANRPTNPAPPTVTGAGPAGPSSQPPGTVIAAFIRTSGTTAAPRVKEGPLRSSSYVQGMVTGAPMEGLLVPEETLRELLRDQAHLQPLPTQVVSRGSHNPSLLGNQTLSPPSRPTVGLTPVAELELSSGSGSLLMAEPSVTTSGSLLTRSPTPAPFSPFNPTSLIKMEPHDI
sequence,measurement,setting,value
TATGAA,binding signal,FEV,"1.14 fold enrichment (6-mer frequency, TF over GST control)"
same,binding signal,ETV5,"1.12 fold enrichment (6-mer frequency, TF over GST control)"
same,binding signal,HSF1,"1.21 fold enrichment (6-mer frequency, TF over GST control)"
same,binding signal,SPIC,"1.4 fold enrichment (6-mer frequency, TF over GST control)"
same,binding signal,ELF4,"1.26 fold enrichment (6-mer frequency, TF over GST control)"
same,binding signal,ELK4,"1.13 fold enrichment (6-mer frequency, TF over GST control)"
same,binding signal,ETV2,"1.17 fold enrichment (6-mer frequency, TF over GST control)"
same,binding signal,ELF3,"1.29 fold enrichment (6-mer frequency, TF over GST control)"
same,binding signal,CRX,"1.25 fold enrichment (6-mer frequency, TF over GST control)"
same,binding signal,ETV1,"1.14 fold enrichment (6-mer frequency, TF over GST control)"
same,binding signal,ERF,"1.21 fold enrichment (6-mer frequency, TF over GST control)"
same,binding signal,ETV3L,"1.21 fold enrichment (6-mer frequency, TF over GST control)"
same,binding signal,ETS2,"1.27 fold enrichment (6-mer frequency, TF over GST control)"
same,binding signal,SPDEF,"1.16 fold enrichment (6-mer frequency, TF over GST control)"
same,binding signal,ETV7,"1.2 fold enrichment (6-mer frequency, TF over GST control)"
same,binding signal,ELF5,"1.07 fold enrichment (6-mer frequency, TF over GST control)"
same,binding signal,ETV3,"1.17 fold enrichment (6-mer frequency, TF over GST control)"
same,binding signal,ETV6,"1.13 fold enrichment (6-mer frequency, TF over GST control)"
